These results are taken from ChEMBL document CHEMBL3988442, “University of Dundee, Small-Polar-MMV Screening Library” (2021).

SMILES strings stand for the structures. Among all 68,000 compounds or so, about 25 (0.04%) showed an effect of 50% or more. Shown is part of a subset that was picked to be rich in strong results.

This experiment concerns the target T1, Methionyl-tRNA synthetase, putative (Leishmania donovani (strain BPK282A1)) (UniProt E9BF75).
T1 sequence (whole entry): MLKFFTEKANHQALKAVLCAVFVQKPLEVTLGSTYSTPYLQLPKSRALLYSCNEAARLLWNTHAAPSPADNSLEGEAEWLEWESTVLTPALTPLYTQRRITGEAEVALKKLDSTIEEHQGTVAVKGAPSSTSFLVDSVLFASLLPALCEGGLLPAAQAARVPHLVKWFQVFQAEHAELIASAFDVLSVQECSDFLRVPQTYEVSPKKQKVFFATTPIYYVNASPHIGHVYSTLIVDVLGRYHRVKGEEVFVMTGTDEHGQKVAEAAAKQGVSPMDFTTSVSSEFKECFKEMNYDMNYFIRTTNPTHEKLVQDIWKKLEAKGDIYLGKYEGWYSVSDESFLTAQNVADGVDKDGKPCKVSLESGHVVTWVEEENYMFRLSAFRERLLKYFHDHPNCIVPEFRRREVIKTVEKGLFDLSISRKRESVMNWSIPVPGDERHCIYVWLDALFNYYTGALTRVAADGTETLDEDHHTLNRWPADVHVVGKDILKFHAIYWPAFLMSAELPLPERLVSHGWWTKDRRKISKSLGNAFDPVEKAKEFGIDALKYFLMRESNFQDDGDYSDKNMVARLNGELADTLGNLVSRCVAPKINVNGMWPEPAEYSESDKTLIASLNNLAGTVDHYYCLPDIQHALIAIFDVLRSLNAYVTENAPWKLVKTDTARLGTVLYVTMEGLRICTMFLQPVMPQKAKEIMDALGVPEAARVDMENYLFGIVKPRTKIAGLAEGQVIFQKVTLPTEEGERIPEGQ
The experiment can be described thus: Leishmania donovani Methionine tRNA synthetase (LdMetRS):v6. Primary screen assay. The experiment is classed as functional. On the set-up: conc 80 nM, time 150 minutes.
As for `CNC1CCN(C2CCN(c3ccc(-c4ccco4)cc3)CC2)CC1`, the inhibition came out at 21%.
For `CNc1cc(-c2ccccc2CN)c2cc[nH]c2n1`, the inhibition amounted to 23.4%.
With `CO[C@H]1CN(Cc2ccccc2F)[C@@H]2CCCO[C@H]12` the figure was 10.8%.
With `Cc1ccc(CN2CCN(CC3CC3)[C@@H]3CS(=O)(=O)C[C@@H]32)cc1C` the figure was 15.6%; with `COCCN1C(=O)CC[C@@H]2[C@H]1CCN2C(=O)C1CCOCC1`, 7.27%.
In the case of `O=C(c1cc(F)cc(Cl)c1)N1CCN(CCO)[C@@H]2CS(=O)(=O)C[C@@H]21`, the inhibition is 3.31%.
With `COCC(=O)N1C[C@H]2CC[C@@]3(N=C(c4ccccc4)NC3=O)[C@H]2C1`, the inhibition stood at 8.15%.
With `c1ccc(N(CCn2cncn2)CC2CC2)cc1` the figure was 11%.
Under `O=C(NCc1ccco1)[C@@]12CCO[C@@H]1CCN(Cc1ccccn1)C2` stands 16.3%; under `CN(CC1CC1)c1ccc2ccc(C(=O)NCCc3ccccc3)cn12`, 51%.
Under `Cc1ccc(-c2ncc(CNc3cnccc3CO)s2)cc1` stands 1.86%; under `CS(=O)(=O)NC[C@H]1OC[C@H]2CN(Cc3ccsc3)CC[C@H]21`, 17.8%.
`O=C(NCC1CCOCC1)[C@H]1C[C@@H]2CCN(Cc3ccccc3)C[C@H]2O1`: the inhibition is 18.4%.
As for `Cc1ccc(CN2CCC[C@]3(C(=O)O)CN(c4ncccn4)C[C@@H]3C2)o1`, the inhibition was found to be 14.6%.
With `Cc1cnn(CCNCc2c(C)nn(-c3ccccc3)c2C)c1` the figure was 121%; with `C=C1C(C)(C)[C@H]2CC[C@]1(C(=O)N1CCC(Cn3cc(CO)nn3)CC1)C2`, 11.7%; with `O=S(=O)(CCSc1nccn1C1CC1)c1ccccc1`, -9.32%.
In the case of `CC(C)c1nc(N2CCC(N3CCCC(O)C3)CC2)c2cnn(C)c2n1` (stereo unspecified), the inhibition is 14.7%.
Take `Cc1ccoc1C(=O)N1CC[C@H]2C[C@H](c3nnc(C4CC4)o3)O[C@@H]2C1`: the inhibition amounted to 15.5%.
With `Cc1ncsc1CCN(C)C(=O)c1ccc(Cn2cnnn2)cc1` the figure was 16.8%; with `CCC(C)NC(=O)c1ccc(-c2ccco2)[nH]c1=O` (stereo unspecified), 86.2%.
With `CO[C@@H]1CC[C@H]2[C@H]1OCCN2S(=O)(=O)c1cn(C)cn1` the figure was 7.3%; with `Cc1ncc(CNc2cnccc2CO)s1`, 11.8%; with `Cc1nc(CN2C(=O)C[C@@H]3[C@@H]2CCN3S(=O)(=O)C2CC2)cs1`, 11.7%.
For the molecule `COc1cccc(-c2noc3c2CN(c2nc(C)ncc2C)CC3)c1`, the inhibition came out at 15%.
With `Cc1cccc(C(=O)N2C[C@H]3CC[C@@H]2CN(S(=O)(=O)N(C)C)C3)n1` the figure was 19.9%.
Consider `Cc1nc(CN2C[C@@H]3CCCO[C@@H]3[C@H](NC(=O)CC3CC3)C2)cs1`, for which the inhibition is 12.6%.
With `COCc1cc(N2CCc3onc(-c4cccc(OC)c4)c3C2)ncn1` the figure was 12.5%; with `CC(C)NC(=O)[C@H]1C[C@@H]2[C@@H](C1)OCCN2Cc1ccsc1`, 10.1%.
As to `CCCOc1cc(C)c2c(c1C)C[C@H]([C@H](C)C(=O)O)CC2`, the inhibition is 2.26%.
Under `CCN1C[C@H]2C3(CCN(C(C)=O)CC3)CC[C@@]2(C(=O)N(C)C)C1` stands 1.68%.
Under `CCCN1C[C@H]2CC[C@@H]1CN(c1nnc(C(C)C)s1)C2` stands 9.31%; under `Cc1cccc(C(=O)N2C[C@@H]3[C@H](CC(=O)NC(C)C)[C@@H]3C2)n1`, 6.67%; under `C1CC(CN2C[C@H]3CC[C@@H]2CN(Cc2nnc(C4CC4)o2)C3)C1`, 9.96%.
As for `NC(=O)c1ccc(OCC(=O)N2CCCC2c2ccc[nH]2)cc1` (stereo unspecified), the inhibition turned out to be 15.5%.
Under `CCn1cnnc1CCNC(=O)CCNC(=O)c1ccccc1F` stands 17.3%; under `Cn1cc(CN2C[C@@H](N3CCCC3=O)[C@H]3OCCC[C@H]32)cn1`, 6.57%; under `CS(=O)(=O)N1CC[C@H]2O[C@H](C(=O)NCCc3ccccn3)CC[C@H]21`, 7.41%.
Take `N#Cc1cccc(CN2C[C@H](OCC3CCOCC3)[C@H]3COC[C@H]32)c1`: the inhibition was determined as 14.8%.
In the case of `Cc1nc(C)n(CC2CCCN2Cc2nc(N)c3ccccc3n2)n1` (stereo unspecified), the inhibition turned out to be 11.2%.
With `COCCN1C[C@H]2CC[C@@H]1CN(C(=O)CCn1cc(Cl)cn1)C2` the figure was 9.25%; with `N#Cc1ccccc1CN1C[C@@H]2CC[C@H](C1)N(CC1CCC1)C2=O`, 19.4%.
Under `CNC(=O)[C@@H]1C[C@H]2CN(C(=O)c3ccco3)C[C@H]2N1C(C)C` stands 14.5%; under `Cc1nc(C)n(CC2CCCN2Cc2nc3ccccc3nc2C)n1` (stereo unspecified), 13.3%; under `N#Cc1ccccc1CN1C[C@H]2CC[C@@H]1CN(C(=O)c1cccnc1)C2`, 15.4%.
Under `Cc1ocnc1C(=O)N1CCN(Cc2ccccc2)[C@@H]2CS(=O)(=O)C[C@@H]21` stands 11.8%; under `COc1cc(N2CC[C@@H]3O[C@@H](C(=O)NCCN(C)C)C[C@@H]32)ncn1`, 4.66%; under `Cc1cnc(CN2C[C@H]3C[C@H](Oc4ccccc4)C[C@H]3C2)cn1`, 0%.
As to `c1ccc(CN2CC[C@@H]3O[C@@H](COCC4CCOCC4)CC[C@@H]32)nc1`, the inhibition amounted to 10.1%.
In the case of `O=C1[C@H]2CN(S(=O)(=O)c3ccccc3)C[C@H]2CN1Cc1cccnc1`, the inhibition worked out at 4.19%.
With `Cc1ccc(C(=O)N2C[C@@H](N3CCN(C)CC3)[C@H]3OCCC[C@H]32)cn1` the figure was 14.1%.
